# Positions count from the first letter of the chain named. Whole data set: some 5,800 sequences, median “enrichment r” near 0.54, cut for the highest 2% near 16. The list comes from a sample in which the highest values are over-represented; it also holds similar and randomly drawn sequences.
# B1: chr1:62654060:62654161:-|CDS|ENSG00000116641|unk|FALSE|unique (ssRNA)
# RNA: GGGAGUUCUACAGUCCGACGAUCCUUGUUUUCUACCCAUCUCUUAUCCCAACUUUUUACAAAGGUGCCCCUUACCGAAGCAGUAGAUCCAGUGGAUUUGGAAGAUUACCUCAUUACUCAUCCUUUGGCUGUGGAUUCUGGGCCCAACAGAGGAUUGAGCAUCA
# B2: chr8:86558718:86558819:+|3pUTR|ENSG00000085719|unk|total|mutant (ssRNA)
# RNA: GGGAGUUCUACAGUCCGACGAUCCUGUUGUUGUUUUUGUUUACUUUCAUAUGAUGAAAAUGCUGUGUUUAAGUGUUUGUCAACCGGAAGAAUGGAAAACUGUUGGGAUGAUGUGGUUUGCAGGUUGCUGUGCCUGAUUCACAGCAACAGAGGAUUGAGCAUCA
# B3: chr13:20822168:20822271:-|CDS|ENSG00000132953|unk|FALSE|unique (ssRNA)
# RNA: GGGAGUUCUACAGUCCGACGAUCUCGAAAAAUCAGAGAAGAUUCAGAUAUGGCACAAGAUUCUCUGCAGUGCCUUGCCCAGUUAGCUUCUCUUCAUGGACCCAUCUUCCCAGAUGAAGGAUCACAAGUUGAUUAUCUAGCACACAACAGAGGAUUGAGCAUCA
# B4: chr21:43758806:43758907:+|3pUTR|ENSG00000160209|msi1|FALSE|unique (ssRNA)
# RNA: GGGAGUUCUACAGUCCGACGAUCACUUUCUUAAUCCAGUUUUUCAAACUUCUCCCUGUAGACCGUAAGGAUGAAUUCCACAAUAGGAUCCUUUUUAAAAUCGAUUUUAAAUUGUUGCCUAGUCCUGCCAAGGUUAUUAUGUGCCAACAGAGGAUUGAGCAUCA
# B5: chr14:21351797:21351898:-|3pUTR|ENSG00000092201|msi1|FALSE|unique (ssRNA)
# RNA: GGGAGUUCUACAGUCCGACGAUCGAGGAAGGCUCAAAGGAGUCAACAUUUAUAUCUGGAAGGGACAAGUCAUGCCUUGGGCCUAGAAUACCCUGAUGAGAAAAGAGAAGAGGAAGGGAGGCCAUAUCUACAACACAGCCUCUCCAACAGAGGAUUGAGCAUCA
# B6: chr9:122240152:122240253:-|3pUTR|ENSG00000119446|msi1|total|mutant (ssRNA)
# RNA: GGGAGUUCUACAGUCCGACGAUCCUUCUUGGAGUACCGAAUUCACCAUUUUAUCCGUAAGUCUUCAAAGGAUUAUGGUGGACCCGAACUUACACCGUGCAAAACCGUCUUCUAUUUUUAACCGGAACUCCGAAAAAACUCCGACAACAGAGGAUUGAGCAUCA
# B7: ENSG00000177426:stop:overlap|stop_codon|ENSG00000177426|stop_codon|NA|stop_codon (ssRNA)
# RNA: GGGAGUUCUACAGUCCGACGAUCCUCAAAGACAGAAGGAAUAUCUUUUUAUUGUAAACUUGAUAGUGUUAAAAGCUAAUAACUAGCUAUUUAGAGAACACAGAAACACUUGACAGUCAUCUAUCAGAUAGCAUUUCCUUUAAUCAACAGAGGAUUGAGCAUCA
# B8: ENSG00000120802:stop:overlap|stop_codon|ENSG00000120802|stop_codon|NA|stop_codon (ssRNA)
# RNA: GGGAGUUCUACAGUCCGACGAUCGUGGAACAUUAUUUGGAGGAGAAGUAUGCAAAGUAAUUAAAAAGCGUGGAAAUAAACACUAGUAAAAUUAAGGACAAAAAGACAUCUAUCUUAUCUUUCAGGUACUUUAUGCCAACAUUUCAACAGAGGAUUGAGCAUCA
# B9: chr9:122240152:122240253:-|3pUTR|ENSG00000119446|msi1|FALSE|unique (ssRNA)
# RNA: GGGAGUUCUACAGUCCGACGAUCCUUCUUGGAGUAUAGAAUUCACCAUUUUAUCCGUAAGUCUUCAAAGGAUUAUGGUGGACUAGAACUUACAUAGUGCAAAAUAGUCUUCUAUUUUUAAUAGGAACUUAGAAAAAACUUAGACAACAGAGGAUUGAGCAUCA
# B10: chr1:213241217:213241334:+|CDS|ENSG00000136643|unk|total|mutant (ssRNA)
# RNA: GGGAGUUCUACAGUCCGACGAUCAGUUCUCCAAGAACAUCAGAUUCCCUCAGCCGAUCAAAAAACCGCCCCAUGGAAUUCUUCCGGACCGACAGUAAGGACCGCGCAAGUGAACUCCUGGGACUUGACUUUGGAGAAAAAUUGCAACAGAGGAUUGAGCAUCA
# B11: ENSG00000070961:be:win_4551|3pUTR|ENSG00000070961|bound_else_gene|NA|bound_elsewhere_windowed (ssRNA)
# RNA: GGGAGUUCUACAGUCCGACGAUCAAUGAAAGAUGCUUGAAAUGCUUUUGUUAUUUCAGGCAAAUCAAAUUAAAUCAGACUAUCAAACUACAAGAGAACCUUAGUCUUUUUUGUUUUUGUCUAAACAUGUUAGUUUAGUGAUGUCAACAGAGGAUUGAGCAUCA
# B12: chr1:213241217:213241334:+|CDS|ENSG00000136643|unk|FALSE|unique (ssRNA)
# RNA: B10 RNA with C53U, C54A, C65U, C66A, C83U, C84A, C88U, C89A, C101U, C102A
# B13: ENSG00000107863:be:win_1951|CDS|ENSG00000107863|bound_else_gene|NA|bound_elsewhere_windowed (ssRNA)
# RNA: GGGAGUUCUACAGUCCGACGAUCCCAGUAAAUCACUUGCAUCAGAACAGUCUGUUGAAUCAGCAGACAUGGGUAAGGACUGACAGUGCCCCCGAUCAGCAAGUGGAGACUGGGAAAUCCCCCUCUUUAUCUGGAGCCUCUGCCCAACAGAGGAUUGAGCAUCA
# B14: chr3:121431430:121432303:-|three_prime_utr|ENSG00000051341|control|control|control (ssRNA)
# RNA: GGGAGUUCUACAGUCCGACGAUCUGGAAAGAACAGAGAUUACCCUUUCACCUACCUCAGCAAAACAAACUUUCAAGUCUUGAUAGACUUAGCCUAGUAAUUUUAUAGUGAGAGUUUCAAACUAUAUAUCAGUGUCUAUAGCAUCAACAGAGGAUUGAGCAUCA
# B15: ENSG00000198589:be:win_3051|CDS|ENSG00000198589|bound_else_gene|NA|bound_elsewhere_windowed (ssRNA)
# RNA: GGGAGUUCUACAGUCCGACGAUCAGAAAUGAAAGCUGAGCAAGAAAAUCAGGAGUUACCAGAUGAAGGCACUUUGGAAGAAACACUGACAAAUGAGACAAGGAAUGCAGAUGAUUUAGAAGUAUCUUCUGACAUAAUAGAAGCCAACAGAGGAUUGAGCAUCA
# B16: chr8:58582127:58582250:+|3pUTR|ENSG00000137575|unk|total|mutant (ssRNA)
# RNA: GGGAGUUCUACAGUCCGACGAUCUUCAUAUUACUUCCGUUCUACCGCAUACUUGCAUCUUUAACAUGCUAUCACCGUACAUUCCGAAUGAUUGCCUUUGAUUUUUUUUUUAAAUUCUGUGUGUGUGUGUGUAAAAUGCCAAUUCAACAGAGGAUUGAGCAUCA
# Target: MSI1 full-length (mouse, UniProt Q61474 1-362)
# Sequence (Q61474 whole entry): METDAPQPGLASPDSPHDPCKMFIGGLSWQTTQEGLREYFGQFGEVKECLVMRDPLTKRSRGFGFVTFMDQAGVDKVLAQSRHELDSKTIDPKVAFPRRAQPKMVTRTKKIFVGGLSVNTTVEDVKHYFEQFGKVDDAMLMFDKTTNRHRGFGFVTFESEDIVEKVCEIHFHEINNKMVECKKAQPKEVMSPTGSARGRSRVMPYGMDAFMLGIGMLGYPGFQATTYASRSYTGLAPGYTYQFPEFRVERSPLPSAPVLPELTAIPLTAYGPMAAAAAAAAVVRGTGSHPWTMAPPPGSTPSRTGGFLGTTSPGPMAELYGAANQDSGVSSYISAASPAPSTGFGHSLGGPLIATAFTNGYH
# Experiment: nsRBNS (natural sequence RNA bind-n-seq); RBNS binding buffer (assumed for nsRBNS): 25 mM Tris pH 7.5, 150 mM KCl, 3 mM MgCl2, 0.01% Triton X-100, 500 ug/ml BSA, 20 U/ml SUPERase-In, 4 C; UNK is unkempt and MSI1 is Musashi-1; names of the RNAs are library labels; protein concentration not given here; high values mean tight binding
row,Binder,binding signal [enrichment R]
1,B1,0.626
2,B2,0.342
3,B3,0.341
4,B4,0.936
5,B5,0.748
6,B6,0.272
7,B7,0.812
8,B8,1.57
9,B9,20.5
10,B10,0.533
11,B11,1.39
12,B12,24.6
13,B13,0.425
14,B14,17.4
15,B15,0.825
16,B16,0.478
